Percent Effect data for 19 compounds are collected here from ChEMBL document CHEMBL3988442, “University of Dundee, Small-Polar-MMV Screening Library” (2021).

For assay [1], the target named is T1, Aspartate--tRNA(Asp/Asn) ligase (Mycobacterium tuberculosis (strain ATCC 25618 / H37Rv)) (UniProt P9WFW3). Note: in the data most compounds retested in dose-response had high values.
T1 sequence (whole entry): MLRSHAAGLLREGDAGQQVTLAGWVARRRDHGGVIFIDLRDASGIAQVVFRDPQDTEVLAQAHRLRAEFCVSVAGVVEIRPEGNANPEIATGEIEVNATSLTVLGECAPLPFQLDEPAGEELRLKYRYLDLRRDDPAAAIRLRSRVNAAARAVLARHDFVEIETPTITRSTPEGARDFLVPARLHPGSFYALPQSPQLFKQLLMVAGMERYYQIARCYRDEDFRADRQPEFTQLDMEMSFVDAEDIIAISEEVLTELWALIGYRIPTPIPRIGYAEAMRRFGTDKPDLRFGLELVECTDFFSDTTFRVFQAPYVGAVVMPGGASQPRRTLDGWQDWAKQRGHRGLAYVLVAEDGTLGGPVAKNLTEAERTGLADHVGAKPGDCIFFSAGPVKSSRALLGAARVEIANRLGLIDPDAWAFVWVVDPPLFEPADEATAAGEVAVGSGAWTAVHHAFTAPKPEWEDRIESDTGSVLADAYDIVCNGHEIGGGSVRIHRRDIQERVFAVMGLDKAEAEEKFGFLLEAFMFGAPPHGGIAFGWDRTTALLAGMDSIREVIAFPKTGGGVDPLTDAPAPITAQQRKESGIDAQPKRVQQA
The assay can be described thus: Assay for Asp RNA synthetase-1 from Mycobacterium tuberculosis. In kind it is functional. Particulars: 30 µM. Further details: scale not given: direction of the effect not stated beside the values.

The target of assay [2] is Shiga toxin 2 (Escherichia coli O157:H7) (UniProt P09385+P09386). Kind of assay: E. coli 0.157:H7 Shiga Toxin SOP - stx2 screening assay. It is filed as functional. Further details: scale not given: direction of the effect not stated beside the values. Particulars: 30 µM.

Regarding `CN(C)S(=O)(=O)N1C[C@@H](Oc2ccccn2)[C@H]2OCCC[C@H]21`, the values for the Percent Effect in assay [1] and in assay [2] were 2.06% and -15.9%, respectively.
On to `OC[C@H]1CC[C@]2(CC1)CN(Cc1ccccc1F)Cc1ccccc1O2`, for which the Percent Effect was -2.81% in assay [1] and 20.1% in assay [2].
As to `Cc1cccc(NC(=O)CNC(=O)Cn2ncc(Cl)c(Cl)c2=O)c1C`, the values for the Percent Effect in assay [1] and in assay [2] were 9.53% and -21.2%, respectively.
Taken in the same sequence, the figures for `C=C(C)C(=O)N1CCC(C(=O)c2cc(C)cnc2N)CC1` were -5.78% and -12%.
In the case of `CC(=O)N1CCN(Cc2nnc(C(C)(C)C)o2)CC1`, the Percent Effect is 3.25% in assay [1] and -4.69% in assay [2].
Consider `Cc1ncnc2c1CCN(Cc1ccc3c(c1)OCO3)CC2`, for which the results for the Percent Effect in assay [1] and in assay [2] were -0.729% and -19.3%, respectively.
As to `CN(C)S(=O)(=O)N1CCCC(c2cccc(Cc3ccccc3)n2)C1` (stereo not drawn), the Percent Effect in assay [1] was determined as 2.78%; in assay [2], 67.3%.
Consider `CC(C)CCN1CCNC(=O)C1CC(=O)N1CCc2sccc2C1` (stereo not drawn), for which the Percent Effect in assay [1] is -3.89%; in assay [2], -7.76%.
Consider `Cc1nc(C)n(CC2CCCN2Cc2nc(-c3cccs3)no2)n1` (stereo not drawn), for which the figures for the Percent Effect in assay [1] and in assay [2] were -2.77% and 29.7%, respectively.
For the compound `O=C(NCCc1coc(-c2ccc(F)cc2)n1)NC1CCC(O)CC1` (stereo not drawn), the Percent Effect in assay [1] was -3.81%; in assay [2], -24.9%.
As to `CC(C)(C)c1n[nH]c(C2CN(C(=O)c3csnn3)CCO2)n1` (stereo not drawn), the Percent Effect in assay [1] is -2.01%; in assay [2] it was 5.88%.
On the same counts, the results for `CSc1ncccc1C(=O)N1C[C@H]2CC[C@@H]1CN(c1ncccn1)C2` are 4.84% and -56.4%.
For `CC(=O)c1ccc(N2CCCC(CO)(CCOc3ccccc3)C2)nc1` (stereo not drawn), the Percent Effect was -2.11% in assay [1] and -9.89% in assay [2].
As for `Cc1ccc(C(=O)N2CCn3cc(CN(C)Cc4ccco4)nc3C2)o1`, the Percent Effect in assay [1] was -0.889%; in assay [2], -35.1%.
As for `Cc1csc(C2CCCCN2C(=O)CN(C)C2CC2)n1` (stereo not drawn), the values for the Percent Effect in assay [1] and in assay [2] were -4.06% and -4.47%, respectively.
With `O=C(NCc1csc(Br)c1)c1ccc(=O)[nH]n1`, the Percent Effect was -0.83% in assay [1] and -13.6% in assay [2].
For the compound `Cc1nc(C)n(CC2CN(c3ncccn3)Cc3nccn3C2)n1` (stereo not drawn), the Percent Effect was -0.127% in assay [1] and 11.6% in assay [2].
In the case of `O=C(CN1CCC(N2CCNC2=O)CC1)NCC(F)(F)F`, the Percent Effect was -5.14% in assay [1] and -3.06% in assay [2].
As for `O=C(NC1CCCC1)NC1CCC(C(=O)N2CCSCC2)CC1` (stereo not drawn), the Percent Effect in assay [1] was 1.78%; in assay [2], -37.4%.
